For 5 compounds, Potency results are on record in PubChem BioAssay (Tox21).

Assay [1] can be described thus: cAMP Responsive Elements (CRE) small molecule antagonists, cell-based qHTS assay: qHTS cell viability counter screen (AID 2060913). Also: nearly all actives have a fitted effect of over 40% in size. The note with it: CRE-bla HEK293T viability, CellTiter-Glo luminescence, 5 h; series mostly up to 92.4 µM. A digest of the protocol:
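Viability of NKH477-stimulated (0.25 uM final) CRE-bla HEK293T cells is measured by CellTiter-Glo luminescence following 3 hrs compound exposure at 37 C.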
In general terms: In qHTS, concentration-response curves come from the screen itself.

Assay [2] in a line: cAMP Responsive Elements (CRE) small molecule agonists, cell-based qHTS assay: qHTS cell viability counter screen (AID 2060914). Also: nearly all actives have a fitted effect of over 50% in size. The following applies: CRE-bla HEK293T viability, CellTiter-Glo luminescence, 5 h; series mostly up to 92.4 µM. A digest of the protocol:
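Cytotoxicity was measured as ATP luminescence (CellTiter-Glo, 30 min at room temperature) in the same wells as the CRE-bla FRET read-out. HEK293T CRE-bla cells had 3 h compound exposure at 37C/5% CO2.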

Structures are written as SMILES. Results filed as inconclusive are left out. Where a call stands in place of a potency, no number is given. Active and inactive are the calls of the source. Calls follow the shape of the dose curve; as a rule, active = well fitted cell-killing curve with a large enough effect in the repeat runs; inconclusive = weak or mixed curves, or effect the other way; inactive = flat fitted curve, though single readings scatter.

As for `CCN(CC)C(C)CN1c2ccccc2Sc2ccccc21` (stereo not given), the Potency result in assay [1] and in assay [2] was “inactive” each time.

Turning to `CCCCC(C)C(=O)O` (stereo not given), the Potency result in assay [1] and in assay [2] was “inactive” in each case.

As for `Cc1c(C)c2c(c(C)c1O)CC[C@@](C)(CCC[C@H](C)CCC[C@H](C)CCCC(C)C)O2`, the Potency result in assay [1] and in assay [2] was “inactive” throughout.

For `COC(=O)c1cc(Cl)cc(Cl)c1`, the Potency entry in assay [1] and in assay [2] was “inactive” each time.

Regarding `O=C(O)Cc1ccc(Cl)cc1Cl`, the Potency result in assay [1] and in assay [2] was “inactive” in each case.
